We go through 14 compounds from PubChem BioAssay.

The target in assay [1] is Cell division control protein 42 homolog (Homo sapiens) (UniProt P60953). Put plainly: activated mutant Cdc42 GTP-binding inhibitors, dose response, biochemical, multiplex bead flow cytometry, Bodipy-FL-GTP (AID 1333;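 active = fitted half-maximal concentration within the tested dose range, moderate curve steepness, a statistically real signal drop, and little compound fluorescence or tag-binding interference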). A general note: A flow cytometer gives signals particle by particle.
Sequence of Cell division control protein 42 homolog (Homo sapiens) (P60953 whole entry, looked up): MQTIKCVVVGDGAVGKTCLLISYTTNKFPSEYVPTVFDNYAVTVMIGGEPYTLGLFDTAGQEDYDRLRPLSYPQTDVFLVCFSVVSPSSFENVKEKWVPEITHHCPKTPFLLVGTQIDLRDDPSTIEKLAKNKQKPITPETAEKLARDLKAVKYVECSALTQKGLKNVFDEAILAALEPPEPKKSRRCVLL
Assay [2] has the same target. The experiment in a line: wildtype Cdc42 GTP-binding inhibitors, dose response, biochemical, multiplex bead flow cytometry, Bodipy-FL-GTP (AID 1334;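 active = fitted half-maximal concentration within the tested range, moderate curve steepness, significant signal drop, and little compound fluorescence or bead-linkage interference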). To be noted: bead-based flow cytometry, Bodipy-FL-GTP binding to GST-Cdc42; at 100 µM (top of the series) unless noted.
The target of assay [3] is GTPase HRas (Homo sapiens) (UniProt P01112). The experiment in a line: inhibitors of GTP binding to wildtype Ras, dose response, biochemical, multiplex bead flow cytometry (AID 1335). To be noted: bead-based flow cytometry, Bodipy-GTP binding to GST-Ras; at 100 µM (top of the series) unless noted.
Sequence of GTPase HRas (Homo sapiens) (P01112 whole entry, looked up): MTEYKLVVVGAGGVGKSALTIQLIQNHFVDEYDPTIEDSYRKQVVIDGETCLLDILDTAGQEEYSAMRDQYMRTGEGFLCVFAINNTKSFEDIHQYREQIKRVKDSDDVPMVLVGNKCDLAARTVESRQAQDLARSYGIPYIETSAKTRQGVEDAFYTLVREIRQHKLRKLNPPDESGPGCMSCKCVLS
The subject of assay [4] is Ras-related protein Rab-7a (dog), GTP binding. Put plainly: Rab7 GTP binding inhibitors, potency, dose response, biochemical, wildtype, multiplex bead flow cytometry (AID 1336; call rule not given here).
The target of assay [5] is Ras-related C3 botulinum toxin substrate 1 (Homo sapiens) (UniProt P63000). Put plainly: wildtype Rac1 GTP binding inhibitors, dose response, biochemical, multiplex bead flow cytometry (AID 1340;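 active = dose curve with midpoint inside tested range, moderate steepness, plateau gap beyond fit error, low compound glow and bead-link interference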). As to conditions: GST-Rac1 beads, Bodipy-FL-GTP binding; at 100 µM (top of the series) unless noted.
Assay [6] has as its target GTPase HRas (Homo sapiens) (UniProt P01112). The experiment in a line: activated Ras mutant GTP binding inhibitors, dose response, biochemical, multiplex bead flow cytometry (AID 1341;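 active = dose-response curve with midpoint inside the tested range, moderate steepness, significant amplitude and little compound fluorescence or bead-attachment interference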;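 also: GST-tagged constitutively activated Ras mutant immobilized on beads and multiplexed with other GTPases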).

Structures are written as SMILES. For some of these results: Measured potencies and affinities stand elsewhere. Calls of active or inactive are those of the source.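 The calls were made as follows, unless noted: active = fitted half-maximal concentration within 10 nM to 100 µM, steepness 0.5 to 2, significant signal drop, low assay interference; inactive = the rest.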

Consider `Cc1cc(-c2nnc3n2N=C(c2ccc(-c4ccccc4)cc2)CS3)n[nH]1`, for which the result in assay [1], in assay [4] and in assay [6] was inactive. Further, the fluorescence, percent of control (lower = inhibition) in assay [2] was determined as 31.3%. Moreover, the GTP binding, percent of control in assay [3] turned out to be 72.4%. The GTP binding signal, raw median fluorescence (lower = inhibition) (MCF (arbitrary fluorescence units)) in assay [5] was 172.
On to `COc1ccc2c(C(=O)O)cn(CCOc3ccccc3C)c2c1`, for which the result in assay [1], in assay [4] and in assay [6] was inactive. Also, in assay [2], the fluorescence, percent of control (lower = inhibition) is 64.6%. In assay [3], the GTP binding, percent of control worked out at 214%. This compound gave a GTP binding signal, raw median fluorescence (lower = inhibition) (MCF (arbitrary fluorescence units)) in assay [5] of 59.2.
Regarding `C=CCc1cc(/C=C/c2nc(O)c([N+](=O)[O-])c(=O)[nH]2)cc(OC)c1O`, the outcome in assay [1], in assay [4] and in assay [6] was inactive. Besides, in assay [2], the fluorescence, percent of control (lower = inhibition) is 31.5%. Moreover, the GTP binding, percent of control in assay [3] was determined as 77.1%. The same compound gave a GTP binding signal, raw median fluorescence (lower = inhibition) (MCF (arbitrary fluorescence units)) in assay [5] of 177.
For the compound `COc1ccc(CC(=O)c2ccccc2C(=O)O)cc1`, the outcome in assay [1], in assay [4] and in assay [6] was inactive. The fluorescence, percent of control (lower = inhibition) in assay [2] came out at 153%. Besides, in assay [3], the GTP binding, percent of control worked out at 143%. The compound also came in with a GTP binding signal, raw median fluorescence (lower = inhibition) (MCF (arbitrary fluorescence units)) in assay [5] of 368.
Take `Cc1ccc(S(=O)(=O)N2CC3(C)CN(S(=O)(=O)c4ccc(C)cc4)CC(C)(C2)C3O)cc1` (configuration not stated): the call in assay [1], in assay [4] and in assay [6] was inactive. Further, the fluorescence, percent of control (lower = inhibition) in assay [2] was 50%. Also, the GTP binding, percent of control in assay [3] turned out to be 61.9%. Besides, in assay [5], the GTP binding signal, raw median fluorescence (lower = inhibition) (MCF (arbitrary fluorescence units)) stood at 204.
As for `Cc1ccc(C2=NN(CCC(=O)NCc3ccc4c(c3)OCO4)C(=O)CC2)cc1`, the result in assay [1], in assay [4] and in assay [6] was inactive. Moreover, the fluorescence, percent of control (lower = inhibition) in assay [2] turned out to be 51.3%. The GTP binding, percent of control in assay [3] was 60.2%. The GTP binding signal, raw median fluorescence (lower = inhibition) (MCF (arbitrary fluorescence units)) in assay [5] amounted to 207.
On to `CCOC(=O)c1cc2c(N)c(C(=O)c3ccc(Br)cc3)sc2[nH]c1=O`, for which the compound was classed as inactive in assay [1], in assay [4] and in assay [6]. For the same compound, the fluorescence, percent of control (lower = inhibition) in assay [2] was found to be 29%. The compound further returned a GTP binding, percent of control in assay [3] of 69.1%. The compound further came in with a GTP binding signal, raw median fluorescence (lower = inhibition) (MCF (arbitrary fluorescence units)) in assay [5] of 145.
In the case of `CC(=O)c1c(C)[nH]c(C(=O)N2CCc3ccccc3C2)c1C`, the result in assay [1] and in assay [4] was inactive. Further, in assay [2], the fluorescence, percent of control (lower = inhibition) is 107%. The GTP binding, percent of control in assay [3] was found to be 192%.
Consider `COc1cccc2c(SCC(=O)N/N=C/c3ccc(O)cc3O)cc(C)nc12`, for which the call in assay [1], in assay [4] and in assay [6] was inactive. The fluorescence, percent of control (lower = inhibition) in assay [2] came out at 29.6%. In assay [3], this compound registered a GTP binding, percent of control of 62.9%. Also, the GTP binding signal, raw median fluorescence (lower = inhibition) (MCF (arbitrary fluorescence units)) in assay [5] is 110.
For the compound `CCN(CC)c1ccc(/C=N/OCC(=O)Nc2cccc(C)c2)cc1`, the result in assay [1], in assay [4] and in assay [6] was inactive. For the same compound, in assay [2], the fluorescence, percent of control (lower = inhibition) was 65.3%. In assay [3], this compound showed a GTP binding, percent of control of 74.6%. For the same compound, in assay [5], the GTP binding signal, raw median fluorescence (lower = inhibition) (MCF (arbitrary fluorescence units)) is 0.
For `Cn1c(=O)c2c(nc(N/N=C/c3ccco3)n2C)n(C)c1=O`, the compound was classed as inactive in assay [1], in assay [4] and in assay [6]. Further, the fluorescence, percent of control (lower = inhibition) in assay [2] came to 31.1%. Besides, the GTP binding, percent of control in assay [3] is 69.2%. The GTP binding signal, raw median fluorescence (lower = inhibition) (MCF (arbitrary fluorescence units)) in assay [5] was 165.
In the case of `O=C(O)C1=C[C@H](c2ccc(Br)cc2)C[C@H](OCc2ccc(CO)cc2)O1`, the compound was called inactive in assay [1], in assay [4] and in assay [6]. Also, the fluorescence, percent of control (lower = inhibition) in assay [2] was found to be 30.3%. The same compound gave a GTP binding, percent of control in assay [3] of 82.5%. Besides, the GTP binding signal, raw median fluorescence (lower = inhibition) (MCF (arbitrary fluorescence units)) in assay [5] came to 230.
Take `CSc1nc2ccc(NC(=O)C3CC(=O)N(Cc4ccco4)C3)cc2s1` (configuration not stated): the call in assay [1], in assay [4] and in assay [6] was inactive. Further, the fluorescence, percent of control (lower = inhibition) in assay [2] amounted to 34%. Besides, the GTP binding, percent of control in assay [3] was determined as 75.3%. The compound further came in with a GTP binding signal, raw median fluorescence (lower = inhibition) (MCF (arbitrary fluorescence units)) in assay [5] of 195.
For `COc1ccc(Nc2nc(-c3c(C)nc4ncccn34)cs2)cc1`, the outcome in assay [1], in assay [4] and in assay [6] was inactive. The fluorescence, percent of control (lower = inhibition) in assay [2] came to 29%. For the same compound, the GTP binding, percent of control in assay [3] is 66%. In assay [5], this compound yielded a GTP binding signal, raw median fluorescence (lower = inhibition) (MCF (arbitrary fluorescence units)) of 140.
